# Assay results published in PubChem BioAssay (NCATS).
# Where “and” joins values, the source holds several entries; their conditions need not be identical. Equal values may be shown once. Unmarked numbers belong to inactive results. Inconclusive results are not listed. Entries that show only a call come without a potency. Calls of active or inactive are those of the source. Calls come from the whole dose curve; as a rule, active = well fitted curve in the direction sought with a large enough effect; inconclusive = small, poorly fitted or top-dose-only effect, or another doubt; inactive = no such curve, though single readings can be large; an effect the other way counts as inactive or inconclusive.
# Experiments:
# [1] = Cellular Toxicity (caspase-3) BJ (AID 658); details: Potency: caspase-3 activation
# Procedure, shortened: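 BJ human foreskin fibroblasts, 1000 cells/well, treated 16 hours at 37 °C in complete medium; caspase 3/7 activity by Caspase-Glo luminescence after 1 hr at room temperature. Normalized to DMSO and 10 uM staurosporine; AC50 from Hill fits.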
# [2] = Cellular Toxicity (caspase-3) MRC-5 (AID 659)
# Procedure, shortened: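 MRC-5 human normal lung fibroblasts, 1500 cells/well, treated 16 h at 37 °C in complete medium. Caspase 3/7 measured by Caspase-Glo luminescence after 1 h at room temperature. Normalized to DMSO and 10 uM staurosporine; AC50 from Hill fit.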
# [3] = Cellular Toxicity (caspase-3) Mesangial (AID 660);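 note: combined caspase 3 and 7 activity read by Caspase-Glo luminescence; cells exposed to compound for 16 h before the caspase read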
# Procedure, shortened: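 Human renal glomerular mesangial cells, 1000/well, 5 h at 37 C before 16 h compound treatment. Caspase-Glo 3/7 luminescence after 20 min; normalized to DMSO and 100 uM tamoxifen, AC50 from Hill fit.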
# [4] = Cellular Toxicity (caspase-3) SK-N-SH (AID 661)
# Procedure, shortened: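 Human SK-N-SH neuroblastoma cells, 1500/well, were exposed to compounds for 16 hours at 37 °C. Caspase-Glo 3/7 luminescence was normalized to DMSO (basal) and 10 uM staurosporine (100%), and AC50 came from a Hill fit.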
# [5] = Cellular Toxicity (caspase-3) Hek293 (AID 664); details: HEK293 caspase-3 activation, DMSO = 0%, 100 µM tamoxifen = 100%; at 92.2 µM (top of the series);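 note: cells exposed to compound for 16 h at 37 °C before readout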
# Procedure, shortened: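 HEK293 cells in complete medium treated 16 h at 37 °C, then Caspase-Glo 3/7 luminescence read after 20 min at room temperature. Normalized to DMSO and 100 uM tamoxifen; AC50 from Hill fit of concentration-response.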
# [6] = Cellular Toxicity (caspase-3) N2a (AID 665);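 note: compound exposure lasted 16 h at 37 °C before readout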
# Procedure, shortened: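 Mouse N2a neuroblastoma cells, 1500 per well, treated 16 h at 37 °C in complete medium; caspase-3/7 activity by Caspase-Glo luminescence after 1 h. Normalized to DMSO and 10 uM staurosporine; AC50 from Hill fits.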
# [7] = Cellular Toxicity (caspase-3) NIH 3T3 (AID 666);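 note: caspase signal read after 16 h compound exposure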
# Procedure, shortened: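 Mouse NIH 3T3 fibroblasts (1000/well) treated 16 h at 37 C; caspase-3/7 activity measured by Caspase-Glo 3/7 luminescence after 20 min. Normalized to DMSO and 100 uM tamoxifen; AC50 from Hill fits.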
# [8] = Cellular Toxicity (caspase-3) Renal Proximal Tubule (AID 667); details: Potency: caspase-3 activation;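 note: cells exposed to compound for 16 hours at 37 °C before detection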
# Procedure, shortened: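 AC50 derived by standard Hill fit of concentration-response data, normalized between DMSO basal and 10 uM staurosporine as 100% stimulation. Cells: primary rat kidney proximal tubule, 16 h treatment at 37 °C.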
# [9] = target: Cytochrome P450 2C9 (Homo sapiens) (UniProt P11712); experiment: qHTS Assay for Inhibitors and Substrates of Cytochrome P450 2C9 (AID 883); note: nearly all actives have a fitted effect of over 60% in size
# Cytochrome P450 2C9 (Homo sapiens), sequence (P11712 whole entry, looked up): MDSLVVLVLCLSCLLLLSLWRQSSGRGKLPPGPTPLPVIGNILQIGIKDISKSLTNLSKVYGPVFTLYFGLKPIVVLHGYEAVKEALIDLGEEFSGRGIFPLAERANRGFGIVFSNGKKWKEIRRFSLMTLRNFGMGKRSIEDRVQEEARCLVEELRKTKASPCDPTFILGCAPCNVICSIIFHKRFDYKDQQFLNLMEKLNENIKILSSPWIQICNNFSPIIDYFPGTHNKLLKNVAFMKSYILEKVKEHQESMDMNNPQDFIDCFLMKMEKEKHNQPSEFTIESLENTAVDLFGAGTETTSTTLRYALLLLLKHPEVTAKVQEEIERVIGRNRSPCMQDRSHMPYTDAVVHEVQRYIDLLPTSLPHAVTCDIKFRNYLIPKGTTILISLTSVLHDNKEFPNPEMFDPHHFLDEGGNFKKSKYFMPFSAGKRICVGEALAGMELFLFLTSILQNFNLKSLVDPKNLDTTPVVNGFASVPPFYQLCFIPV
# Procedure, shortened: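 Human CYP2C9 (10nM) with Luciferin-H at 100uM (its KM) in 25mM KPO4; compound preincubated 10 min at 37C, then NADPH regeneration for 60 min at 37C. Luciferin read by luminescence after detection reagent; normalized to 57uM sulphaphenazole as full inhibition.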
# [10] = target: Cytochrome P450 3A4 (Homo sapiens) (UniProt P08684); experiment: qHTS Assay for Inhibitors and Substrates of Cytochrome P450 3A4 (AID 884); note: potency is the fitted concentration of half-maximal effect; nearly all actives have a fitted effect of over 50% in size
# Cytochrome P450 3A4 (Homo sapiens), sequence (P08684 whole entry, looked up): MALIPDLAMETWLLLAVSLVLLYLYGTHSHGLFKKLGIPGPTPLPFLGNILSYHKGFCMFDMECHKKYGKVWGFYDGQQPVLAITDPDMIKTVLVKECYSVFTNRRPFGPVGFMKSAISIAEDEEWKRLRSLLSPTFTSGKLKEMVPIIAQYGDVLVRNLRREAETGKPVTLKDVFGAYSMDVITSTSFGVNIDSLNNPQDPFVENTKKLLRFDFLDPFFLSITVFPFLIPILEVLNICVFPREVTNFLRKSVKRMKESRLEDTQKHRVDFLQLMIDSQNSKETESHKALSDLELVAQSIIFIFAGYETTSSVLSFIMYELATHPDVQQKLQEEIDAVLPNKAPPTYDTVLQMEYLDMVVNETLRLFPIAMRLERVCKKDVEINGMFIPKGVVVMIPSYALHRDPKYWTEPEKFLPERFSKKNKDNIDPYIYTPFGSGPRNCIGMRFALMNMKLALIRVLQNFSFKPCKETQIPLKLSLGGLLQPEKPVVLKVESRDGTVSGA
# Procedure, shortened: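 20 nM human CYP3A4 with 25 uM Luciferin-PPXE (at KM) in 200 mM KPO4, preincubated 10 min with compound; NADPH regeneration started a 60 min RT reaction. Luciferin detected by luminescence, normalized to 57 uM ketoconazole as full inhibition.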
# [11] = target: Cytochrome P450 3A4 (Homo sapiens) (UniProt P08684); experiment: qHTS Assay for Activators of Cytochrome P450 3A4 (AID 885); note: nearly all actives have a fitted effect of over 65% in size
# Procedure, shortened: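 Signal was normalized against complete inhibition by 57 uM ketoconazole. The reaction used 20nM CYP3A4 with 25uM Luciferin-PPXE, 10-min compound preincubation and a 60-min NADPH-supported step at RT.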
# [12] = target: Cytochrome P450 2D6 (Homo sapiens) (UniProt P10635); experiment: qHTS Assay for Inhibitors and Substrates of Cytochrome P450 2D6 (AID 891); note: potency is the fitted concentration of half-maximal effect; nearly all actives have a fitted effect of over 60% in size
# Cytochrome P450 2D6 (Homo sapiens), sequence (P10635 whole entry, looked up): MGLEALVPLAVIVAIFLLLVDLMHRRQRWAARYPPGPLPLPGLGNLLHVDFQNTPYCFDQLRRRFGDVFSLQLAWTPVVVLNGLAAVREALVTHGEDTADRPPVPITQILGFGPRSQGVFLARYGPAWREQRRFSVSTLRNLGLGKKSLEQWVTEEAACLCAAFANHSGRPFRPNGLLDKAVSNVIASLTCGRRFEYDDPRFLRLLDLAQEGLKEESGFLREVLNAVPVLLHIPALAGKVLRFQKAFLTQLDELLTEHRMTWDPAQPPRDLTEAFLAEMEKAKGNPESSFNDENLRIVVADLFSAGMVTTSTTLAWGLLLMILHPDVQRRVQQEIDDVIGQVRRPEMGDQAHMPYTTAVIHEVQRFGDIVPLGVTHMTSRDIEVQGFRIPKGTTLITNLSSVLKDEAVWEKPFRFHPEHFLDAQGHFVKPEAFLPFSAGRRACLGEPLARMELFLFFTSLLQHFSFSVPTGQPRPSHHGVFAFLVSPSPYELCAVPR
# Procedure, shortened: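 Human CYP2D6 (5 nM) with 30 uM Luciferin-ME EGE (at Km) in 100 mM KPO4, compound preincubated 10 min, then NADPH regeneration system for 60 min at room temperature. Luciferin read by luminescence; normalized to 1.43 uM quinidine.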
# [13] = target: Cytochrome P450 2C19 (Homo sapiens) (UniProt P33261); experiment: qHTS Assay for Inhibitors and Substrates of Cytochrome P450 2C19 (AID 899); note: nearly all actives have a fitted effect of over 60% in size
# Cytochrome P450 2C19 (Homo sapiens), sequence (P33261 whole entry, looked up): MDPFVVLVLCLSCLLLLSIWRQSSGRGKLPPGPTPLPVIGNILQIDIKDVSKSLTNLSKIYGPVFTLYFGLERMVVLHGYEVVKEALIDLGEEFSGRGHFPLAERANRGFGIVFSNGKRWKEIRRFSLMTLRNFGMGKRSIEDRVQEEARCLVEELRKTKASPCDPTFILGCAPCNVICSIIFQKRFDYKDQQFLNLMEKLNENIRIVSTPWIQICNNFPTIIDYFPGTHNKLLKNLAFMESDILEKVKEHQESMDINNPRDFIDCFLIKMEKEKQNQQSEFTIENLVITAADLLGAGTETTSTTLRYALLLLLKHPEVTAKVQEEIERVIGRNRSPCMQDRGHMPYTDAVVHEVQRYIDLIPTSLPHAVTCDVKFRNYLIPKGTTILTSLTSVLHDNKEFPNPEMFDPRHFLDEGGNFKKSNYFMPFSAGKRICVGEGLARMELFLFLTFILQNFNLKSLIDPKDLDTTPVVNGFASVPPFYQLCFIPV
# Procedure, shortened: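 5 nM human CYP2C19 with 10uM Luciferin-H EGE (at KM) in 50mM KPO4, compound preincubated 10 min at 37C, then NADPH regeneration for 60 min at 37C. Luciferin read by luminescence after detection reagent; normalized to 57uM ketoconazole as full inhibition.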
# [14] = MultiTox-Fluor Cytotoxicity Assay - LYMP1-001 - Live Cells (AID 947); note: potency is the fitted concentration of half-maximal effect
# [15] = Cell Viability - LYMP1-002 - Assay at 16 hr (AID 948); note: potency is the fitted concentration of half-maximal effect
# Procedure, shortened: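 Seed 2500 LYMP1-002 cells per well in complete medium and hold 5 hr at 37 C. Add compound across a concentration series and incubate 16 hr at 37 C. Add CellTiter-Glo, wait 30 min at room temperature, read luminescence.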
# [16] = MultiTox-Fluor Cytotoxicity Assay - LYMP1-002 - Dead Cells (AID 960); note: nearly all actives have a fitted effect of over 60% in size
# Procedure, shortened: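 Human lymphoblastoid LYMP1-002 cells, 2500/well, treated 16 h at 37 C; dead-cell protease cleavage of bis-AAF-R110 read by fluorescence (485/520); normalized to DMSO and 15 uM tetraoctylammonium bromide; AC50 from Hill fit.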
# [17] = MultiTox-Fluor Cytotoxicity Assay - LYMP1-003 - Dead Cells (AID 961); note: nearly all actives have a fitted effect of over 70% in size
# Procedure, shortened: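 Dead-cell protease release, detected as bis-AAF-R110 fluorescence at 485/520 nm, was measured in LYMP1-003 cells after 16 h compound treatment at 37 C. AC50 values came from Hill-modeled qHTS curves normalized to DMSO (0%) and 15 uM tetraoctylammonium bromide (100%).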
# [18] = Cell Viability - LYMP1-003 - Assay at 24 hr (AID 963); note: potency is the fitted concentration of half-maximal effect
# Procedure, shortened: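 Human lymphoblastoid LYMP1-003 cells, 2500/well, treated 24 h at 37 C in complete medium. Viability read as intracellular ATP by CellTiter-Glo luminescence after 30 min at room temperature; AC50 from Hill-equation fits of qHTS concentration-response.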
smiles,measurement,setting,value
N=C1C=CC(=C(c2ccc(N)cc2)c2ccc(N)cc2)C=C1,Potency,[1],inactive
same,outcome,[2],inactive
same,outcome,[3],inactive
same,outcome,[4],inactive
same,caspase-3 activation,[5],-1.95%
same,outcome,[6],inactive
same,outcome,[7],inactive
same,Potency,[8],inactive
same,Potency,[9],inactive
same,Potency,[10],12.6 µM (active) and 3.16 µM (active)
same,Potency,[11],inactive
same,Potency,[12],1.58 µM (active)
same,Potency,[13],inactive
same,Potency,[14],15.8 µM (active)
same,Potency,[15],25.1 µM (active)
same,Potency,[16],inactive
same,Potency,[17],inactive
same,Potency,[18],15.8 µM (active)
